Most compounds without a hit are left out; they make up all but 2.2% or so of the library.
VLA-4 inh: inhibition in human VLA-4 binding assay, primary screen, VLA-4 allosteric modulator project, MLPCN library, flow cytometry, VLA-4 expressing cells; Integrin alpha-4 (Homo sapiens), P13612; ligand binding flow cytometry; inhibition, % (about 7 µM as worked out from the volumes in the protocol); 0.2% of 330,000 active; AID 2557, 2010; in the data active means inhibition above about 50%
JMJD2C inh: inhibitors of GASC-1 histone demethylase, primary screen, biochemical, fluorescence, DELFIA europium; Lysine-specific demethylase 4C (Homo sapiens), Q9H3R0; GST-JMJD2C(1-420) H3K9me3 demethylation; inhibition, % at 2.35 µM; 0.069% of 330,000 active; AID 2099, 2009;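 active means more than half of a compound's replicate wells show inhibition beyond 50%, single wells judged on their own value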;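 further: signal counts dimethyl H3K9 product captured on neutravidin plate; 0% = median of DMSO wells and 100% = 0.3 times that DMSO median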
m5-HT2A agonist: mouse Htr2a agonists via beta-arrestin recruitment, primary screen, cell-based, luminescence; 0.66% of 360,000 active; CHO-K1 mHTR2A beta-arrestin complementation; percent of 30 µM serotonin response; activation, % at 7.6 µM; AID 624169, 2012; 5-hydroxytryptamine receptor 2A (Mus musculus), P35363;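 active means activation above a run cutoff, the mean activation of all tested compounds plus 3 SD, cut at about 14% in these data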;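 further: 0% = plate median of compound wells and 100% = 30 µM serotonin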
MEX-5 binding: MEX-5 zinc finger RNA-binding disruptors – biochemical, C. elegans, fluorescence polarization, MLPCN library, primary screen | Zinc finger protein mex-5 (Caenorhabditis elegans), Q9XUB2 | MEX-5/FITC-TCR2 RNA binding; hits give low values | 0.38% of 300,000 active | activity score (negative = inhibition of binding), % at 10 µM | AID 1832, 2009;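 active means inhibition past about -25% in most replicates, and total fluorescence under double the plate's negative control median, limit read from the data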;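 further: 0% = DMSO and -100% = 5 µM competing unlabeled TCR2 RNA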
Exocytosis inh: LAMP-1 surface exposure blockers, TALL-104 cells – cell-based, flow cytometry, MLPCN library, primary screen; TALL-104 LAMP-1 surface exposure; cells stimulated with thapsigargin and PMA; inhibition, % at 10 µM; 0.66% of 360,000 active;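 active means inhibition above about 55%, limit read from the data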
V-ATPase pH: regulators of yeast V-ATPase proton pumping, primary screen, pHLuorin cytosolic pH fluorescence; S. cerevisiae; response, % at 10 µM; 0.37% of 350,000 active; in the data active means response mostly above about 7.3%, no sharp cut-off; inactive means mostly below about 5.4%; further: actives read high
OPRM1 ag: OPRM1 agonists via beta-arrestin recruitment, confirmation, counter-screen for mouse HTR2A agonist project, cell-based, luminescence, single concentration; shares compounds with m5-HT2A agonist; U2OS OPRM1 beta-arrestin PathHunter; DMSO 0%, DAMGO 9.3 µM 100%; activation, % at 9.3 µM; 5.3% of 2,300 active; AID 624380, 2012;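 active means mean activation above the mean of DMSO-only wells plus 3 SD, cut at about 0.5% in these data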
m5-HT2A ag conf: mouse HTR2A agonists, beta-arrestin recruitment, confirmation, cell-based, luminescence, CHO-K1 PathHunter, triplicate; shares compounds with m5-HT2A agonist; DMSO 0%, 30 µM serotonin 100%; activation, % at 7.6 µM; 19% of 2,300 active; AID 624381, 2012;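 active means mean activation across triplicates above the hit threshold derived in the original primary screen, cut at about 15% in these data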
Active calls of the source: *.

What do the screens show for `CCOC(=O)C1(CCOc2ccccc2)CCN(Cc2ccc(O)c(Cl)c2)CC1`?
VLA-4 inh: 4.7; JMJD2C inh: 1.8; m5-HT2A agonist: -6.7; MEX-5 binding: -0.5; Exocytosis inh: 2.7; V-ATPase pH: 0.2

What do the screens show for `O=C(O)C(O)C(O)C(O)C(O)C(=O)O` (stereo not given) (tested in a mixture with another compound)?
VLA-4 inh: 1.3; JMJD2C inh: 15.4; m5-HT2A agonist: 20.1*; Exocytosis inh: 1.7; V-ATPase pH: 4.4; OPRM1 ag: -0.6; m5-HT2A ag conf: 3.6

Results for CC(C)(C)c1csc(Sc2ccc([N+](=O)[O-])cn2)n1 ?
VLA-4 inh: 2.7; JMJD2C inh: 6.8; m5-HT2A agonist: 18.0*; MEX-5 binding: 2.4; Exocytosis inh: 6.3; V-ATPase pH: 0.8; OPRM1 ag: 0.7*; m5-HT2A ag conf: 4.2

How did Cc1c(-c2ccc(OCCN3CCCCC3)cc2)c(=O)oc2ccc3ccccc3c12 do in these assays?
m5-HT2A agonist: -5.3; Exocytosis inh: -6.6; V-ATPase pH: 2.1

How did COc1cc(-c2ccc3c(=O)c4ccccc4n(C)c3c2)cc(OC)c1OC do in these assays?
VLA-4 inh: 2.8; JMJD2C inh: -3.2; m5-HT2A agonist: 17.9*; MEX-5 binding: 0.1; Exocytosis inh: 10.3; V-ATPase pH: -3.0; OPRM1 ag: -0.4; m5-HT2A ag conf: 1.0

Results for Cc1cn(CC(=O)N(C)Cc2ccco2)c(=O)[nH]c1=O ?
m5-HT2A agonist: 2.4; Exocytosis inh: 5.4; V-ATPase pH: -0.5

What do the screens show for `CC(O)CCC(=O)NCCNC(=O)CCC(C)O` (stereo not given)?
VLA-4 inh: -4.9; JMJD2C inh: -1.5; m5-HT2A agonist: 19.7*; MEX-5 binding: -1.3; Exocytosis inh: 0.4; V-ATPase pH: 0.7; OPRM1 ag: -0.5; m5-HT2A ag conf: -1.2

Results for COc1ccc(-c2csc(C3=C(O)CN(Cc4ccc(Cl)cc4)C3=N)n2)cc1OC ?
VLA-4 inh: -17.6; JMJD2C inh: -1.2; m5-HT2A agonist: 52.6*; MEX-5 binding: 3.9; Exocytosis inh: 0.2; V-ATPase pH: 3.6; OPRM1 ag: 1.7*; m5-HT2A ag conf: 29.3*

What do the screens show for `Cc1cnc(N)nc1-c1ccccc1`?
m5-HT2A agonist: 28.6*; Exocytosis inh: 1.6; V-ATPase pH: 0.1; OPRM1 ag: -0.5; m5-HT2A ag conf: -4.2

What do the screens show for `Cc1ccc(NC(=O)[C@H](NC(=O)[C@@H]2Cc3ccccc3CN2)c2ccccc2)cc1`?
VLA-4 inh: 18.4; JMJD2C inh: 1.8; m5-HT2A agonist: -9.6; MEX-5 binding: -1.0; Exocytosis inh: 2.3; V-ATPase pH: 4.9

How did CCn1c(SCC(=O)c2cccs2)nnc1-c1ccco1 do in these assays?
VLA-4 inh: 6.9; JMJD2C inh: -5.2; m5-HT2A agonist: 16.3*; MEX-5 binding: -4.3; Exocytosis inh: 0.3; V-ATPase pH: 4.3; OPRM1 ag: -0.6; m5-HT2A ag conf: 3.9

How did CC(C)(C)NC(=O)C1c2ccccc2OCC(=O)N1CCCN1CCOCC1 (stereo not given) do in these assays?
m5-HT2A agonist: 1.4; Exocytosis inh: -0.2

Assay outcomes: PubChem, several laboratories
